# According to the supplement of paper PMC3484114:
# ± gives the standard deviation.
# Test system: OVCAR-3-derived ovarian cancer stem-like cells (spheroids)
# Experiment: cell growth relative to untreated control; higher = more growth (less inhibition)
# Details: 2.29 µM; 96 h
# How it was run: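 Percent growth was calculated against untreated wells once blanks were subtracted and Grubbs outliers removed. The cells were OVCAR-3 spheroid-derived stem-like cells, trypsinized and plated at 50,000 cells/mL in stem cell medium on ultra-low attachment 96-well plates for a 24 h preincubation. They were then exposed to compounds at 2.29 uM for 96 h at 37°C, 5% CO2, in 4 replicate wells, and viability was measured by TOX8 resazurin fluorescence (ex 560/em 590 nm) after 4 h.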
row,Compound,cell growth [%]
1,CC(=O)c1sc2c(c1OC(=O)c1ccc(Cl)cc1Cl)c(=O)n(-c1ccccc1)c(=S)n2-c1ccccc1,94.1 ± 24
2,CC(Cc1ccccc1)NC1=NCCO1 (stereo not given),88.1 ± 13
3,O=Nc1ccc(O)c2ncccc12,82 ± 25
4,COC(=O)c1ccccc1NC(=O)C(=O)CC(=O)c1ccccc1NC1=CC(=O)C(=O)c2ccccc21,65.5 ± 12
5,CN(C)CCOC1(Cc2ccc(F)cc2)CCC(C(C)(C)C)CC1 (stereo not given),109 ± 34
6,Nc1ccccc1C(=O)NC(=O)Nc1ccc(Oc2ncc(Br)cn2)c(Cl)c1,61.6 ± 21
7,O=C(NCCCCCCCCNC(=O)c1cccc2ccccc12)c1cccc2ccccc12,80.8 ± 18
8,CN(Cc1cnc2nc(N)nc(N)c2n1)c1ccc(C(=O)NC(CCC(=O)O)C(=O)O)c2ccccc12 (stereo not given),84.7 ± 30
9,CN1CCN(CCCN2c3ccccc3Sc3ccc(C(F)(F)F)cc32)CC1,79.1 ± 24
10,O=C1C(Cl)=C(N2CCN(C3=C(Cl)C(=O)c4ccccc4C3=O)CC2)C(=O)c2ccccc21,52.1 ± 17
11,CCN(CC)CCOc1ccc(C(O)(Cc2ccc(OC)cc2)c2ccccc2)cc1 (stereo not given),118 ± 40
12,CN(C)c1ccc(/C=N/N=C2\C(=O)Nc3c(Cl)cc(Cl)cc32)cc1,106 ± 28
13,CNC(=S)N/N=C/c1ccc([N+](=O)[O-])s1,87.9 ± 21
14,CN(CCc1ccccn1)c1ccc2c(c1)C(=O)c1ccccc1-2,103 ± 32
15,O=S(=O)(O)c1cc(N=Nc2cc(S(=O)(=O)O)c3ccccc3c2O)ccc1/C=C/c1ccc(N=Nc2cc(S(=O)(=O)O)c3ccccc3c2O)cc1S(=O)(=O)O,110 ± 24
16,O=Cc1cc([N+](=O)[O-])no1,115 ± 26
17,C(=N\NC1=NCCN1)/c1c2ccccc2c(/C=N/NC2=NCCN2)c2ccccc12,21.4 ± 5.8
18,Cc1cc(Cl)cc2c1NC(=O)C2(O)C(C(=O)c1ccccc1)c1ccccc1 (stereo not given),94.9 ± 12
19,CCN(CC)CCOC(=O)Cc1cccc2c(=O)cc(-c3ccccc3)oc12,91.6 ± 23
20,NC1N=C(c2ccc(Cl)cc2)C2=C(N1)c1ccccc1CC2 (stereo not given),85.7 ± 6.7

row,Compound,cell growth [%]
1,CO[C@@H]1[C@@H](OC(=O)c2ccc(C)[nH]2)[C@@H](O)[C@H](Oc2ccc3c(O)c(NC(=O)c4c[nH]c(C(=O)Nc5c(O)c6ccc(O[C@@H]7OC(C)(C)[C@H](OC)[C@@H](OC(=O)c8ccc(C)[nH]8)[C@H]7O)c(C)c6oc5=O)c4C)c(=O)oc3c2C)OC1(C)C,100 ± 22
2,CN(C)C(=O)c1cccc(COc2ccc(N3C(N)=NC(N)=NC3(C)C)cc2Cl)c1,76 ± 15
3,O=[n+]1c2c(n([O-])c3ccccc31)-c1cccc3cccc-2c13,92 ± 21
4,Cc1ccc(S(=O)(=O)N2CCSCCSCCSCCSCC2)cc1,92.2 ± 26
5,COC(=O)[C@@H]1[C@H](O)[C@H](C)[C@H](O)[C@H](C)/C=C\C=C(/C)C(=O)Nc2c(C)c(OC(C)=O)c3c(c2O)C(=O)C(C)=C2OCOC(=C23)/C(C)=C/[C@@](C)(O)[C@H](O)[C@@H](C)[C@H]1OC(C)=O,110 ± 22
6,Cc1c2oc3c(C)ccc(C(=O)N[C@@H]4C(=O)N[C@H](C(C)C)C(=O)N5CCC[C@H]5C(=O)N(C)CC(=O)N(C)[C@@H](C(C)C)C(=O)O[C@@H]4C)c3nc-2c(C(=O)N[C@@H]2C(=O)N[C@H](C(C)C)C(=O)N3CCC[C@H]3C(=O)N(C)CC(=O)N(C)[C@@H](C(C)C)C(=O)O[C@@H]2C)c(N)c1=O,8.44 ± 3.9
7,O=[N+]([O-])c1ccc2oc(=Nc3ccccc3)c(Nc3ccccc3)nc2c1,101 ± 11
8,CC[C@@]1(O)C(=O)OCc2c1cc1n(c2=O)Cc2cc3c(N)cccc3nc2-1,46.5 ± 11
9,COc1ccc(O)cc1,62.6 ± 18
10,O=C(OCC12CC3CC(CC(C3)C1)C2)c1ccc(NCc2cc(O)ccc2O)cc1,159 ± 28
11,CCOC(=O)c1ccc(-c2cc(C)no2)[nH]1,54.8 ± 10
12,C[n+]1ccc(Nc2ccc(NC(=O)c3ccc(Nc4cc[n+](C)c5ccc([N+](=O)[O-])cc45)cc3[N+](=O)[O-])cc2)cc1,70 ± 17
13,Nc1ncnc2c1ncn2[C@@H]1O[C@H](CO)C[C@H]1O,89.8 ± 18
14,CCCCCCCCCCCCCCCCCCOCC(COP(=O)([O-])OCC[N+](C)(C)C)OC (stereo not given),93 ± 25
15,O=C1c2ccccc2C(=O)c2c(O)c(O)cc(O)c21,25.5 ± 6.6
16,CCn1c(O)c(C=Nc2ccccc2)s/c1=N/Nc1ncc(CC(=O)Nc2ccccc2C)s1,95.9 ± 16
17,COc1ccc2nc(NC(=O)C(=O)CC(=O)c3ccc(Cl)cc3)sc2c1,109 ± 40
18,Cc1ccc(C)c2c(N=Nc3ccccc3[N+](=O)[O-])c(O)[nH]c12,138 ± 41
19,CCOC(=O)CCc1c(C)c2c(O)cc(O)cc2oc1=O,100 ± 21
20,COC(=O)NC1C(C)OC(OC2C/C=C(/C)C3C=CC4C(OC5CC(OC6CCC(OC7CC(O)C(OC8CCC(O)C(C)O8)C(C)O7)C(C)O6)C(OC(C)=O)C(C)O5)C(C)CC(C)C4C3(C)/C(O)=C3/C(=O)OC4(CC(C=O)=CC(O)C4/C=C\2C)C3=O)CC1(C)[N+](=O)[O-] (stereo not given),61.9 ± 10
